Test results: PubChem BioAssay (NCATS)
Inconclusive results are not listed. A call without a number means that no potency is given here. Activity calls are given as the source filed them. Calls follow the shape of the dose curve; as a rule, active = well fitted cell-killing curve with a large enough effect; inconclusive = small, poorly fitted or top-dose-only effect; inactive = flat fitted curve, though single readings scatter.

Assay: qHTS of pediatric cancer cell lines to identify multiple opportunities for drug repurposing: Confirmatory screen for SK-N-SH cells (AID 1347129);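 also: cells exposed to compound for 48 h before viability read; nearly all actives have a fitted effect of over 60% in size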
Conditions: SK-N-SH neuroblastoma cell viability; series mostly up to 46.1 µM
Summary of the method: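 Cells (500-1,000/well) in growth media were settled 5 h at 37 degrees C, then given compounds for 48 h. Viability was read as CellTiter-Glo luminescence. Primary runs used MIPE at 11 points (0.78 nM-46 µM) and NPC at 8 points (0.59 nM-46 µM); follow-ups used 11 points.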

SMILES	Potency
CO[C@H]1/C=C\O[C@@]2(C)Oc3c(C)c(O)c4c(O)c(c5c(nc6cc(C)ccn65)c4c3C2=O)NC(=O)C(C)=CC=C[C@H](C)[C@H](O)[C@@H](C)[C@@H](O)[C@@H](C)[C@H](OC(C)=O)[C@H]1C	inactive
C[C@H](c1ccc(F)cc1CCCC(=O)O)N(c1cc(F)ccc1F)S(=O)(=O)c1ccc(Cl)cc1	inactive
Nc1ncnc2c1ncn2[C@@H]1O[C@H](CO)[C@@H](O)[C@@H]1O	inactive
